# In the supplement of paper PMC11060735:
# Counter-ions that a name gives are not always drawn. Over roughly 1,800 compounds, “GFP- (p16Ink4a-) cell count relative to negative-control wells” has its median near 0.99; the lowest 2% begin near 0.5. The list comes from a sample in which the lowest values are over-represented; it also holds similar structures and randomly drawn compounds.
# Tested on: mouse p16Ink4a+/- lung fibroblasts (INKBRITE, bleomycin-injured)
# Test: GFP- (p16Ink4a-) cell count relative to negative-control wells (fold of vehicle); higher = more p16Ink4a- cells surviving
# Conditions: 1 µM; 3 days
row,Structure (SMILES),GFP-
1,CCNC(=O)c1[nH]nc(-c2cc(Cl)c(O)cc2O)c1-c1ccc(OC)cc1,0.89
2,OC[C@@H](O)CN1CCN(c2ccccc2)CC1 [Levodropropizine],1.05
3,COc1nc(C)cnc1NS(=O)(=O)c1cccnc1-c1ccc(-c2nnco2)cc1 [Zibotentan],1.19
4,Cc1c(OCC(F)(F)F)ccnc1C[S@@](=O)c1nc2ccccc2[nH]1 [Dexlansoprazole],0.956
5,"C=C1/C(=C\C=C2/CCC[C@]3(C)[C@@H]([C@H](C)CCCC(C)(C)O)CC[C@@H]23)C[C@@H](O)C[C@@H]1O [Calcitriol, DN-101]",1.39
6,COc1cc2nc(N3CCN(C(=O)C4CCCO4)CC3)nc(N)c2cc1OC (stereo not drawn) [Terazosin],0.942
7,CCCC(=O)Nc1cccc(NC(=O)c2ccccc2Br)c1,1.03
8,Cc1ccc(Cl)cc1N(CC(=O)Nc1c(F)cccc1F)S(C)(=O)=O,1.06
9,Cc1nc(O)c2cc(CN(C)c3ccc(C(=O)N[C@@H](CCC(=O)O)C(=O)O)s3)ccc2n1 [Raltitrexed],1.01
10,C=CCn1c(=O)c2cnc(Nc3ccc(N4CCN(C)CC4)cc3)nc2n1-c1cccc(C(C)(C)O)n1,0.409
11,O=C(c1ccc(F)cc1)C1CCN(CCn2c(=O)[nH]c3ccccc3c2=O)CC1 [Ketanserin Tartrate],0.924
12,CC(C)c1ccc(NC(=O)Cn2cnc3c2c(=O)n(C)c(=O)n3C)cc1,0.98
13,O=S(=O)(O)c1cc(O)ccc1O [Ethamsylate],0.995
14,Cc1ccc(CNc2ncnc3ccc(-c4ccc(CO)o4)cc23)o1,0.793
15,O=C(O)C(O)Cc1ccc(O)c(O)c1 (stereo not drawn) [Sodium Danshensu],1.19
16,COc1cc2nccc(Oc3ccc(NC(=O)Nc4cc(C)on4)c(Cl)c3)c2cc1OC [Tivozanib],1.01
17,COC(=O)[C@]12CCC(C)(C)C[C@@H]1[C@@H]1C(=O)C=C3[C@]4(C)C=C(C#N)C(=O)C(C)(C)[C@@H]4CC[C@@]3(C)[C@]1(C)CC2 [Bardoxolone Methyl],0.406
18,C=C1CC[C@H](O)C/C1=C/C=C1\CCC[C@]2(C)[C@@H]([C@H](C)CCCC(C)(C)O)CC[C@@H]12 [Calcidiol],1.2
19,C/C(=N\NC(=S)N1CCC1)c1ccccn1,0.4
20,Nc1cc(C(F)(F)F)c(-c2cc(N3CCOCC3)nc(N3CCOCC3)n2)cn1 [Buparlisib],0.719
21,NC(=O)N1CCC(CC(=O)N2CCC([C@H]3c4ncc(Br)cc4CCc4cc(Cl)cc(Br)c43)CC2)CC1 [Lonafarnib],0.808
